Nine molecules from PubChem BioAssay (NCI) can be followed below.

What all share (assay): NCI-60 one-dose screen, 48 h (100 = growth as untreated, 0 = no growth, -100 = all killed)
For one assay, the system named is K-562 leukemia. The following applies: 10 µM unless noted.
The next assay relates to MALME-3M melanoma. The following applies: 10 µM unless noted.
The next assay deals with MDA-MB-231 breast. The following applies: 10 µM unless noted.
For a further assay, the system named is RXF 393 renal. The following applies: 10 µM unless noted.
The test system of another assay is SF-268 CNS. The following applies: 10 µM unless noted.
Another assay has as its system SF-295 CNS. The following applies: 10 µM unless noted.
The subject of the next assay is SF-539 CNS. The following applies: 10 µM unless noted.
A further assay deals with UACC-257 melanoma. The following applies: 10 µM unless noted.
In another assay the test system is HCT-15 colon. The following applies: 10 µM unless noted.
The next assay has as its system HT29 colon. The following applies: 10 µM unless noted.
The subject of the next assay is SNB-19 CNS. The following applies: 10 µM unless noted.
The test system of the next assay is U251 CNS. The following applies: 10 µM unless noted.
A further assay deals with PC-3 prostate. The following applies: 10 µM unless noted.
The subject of the next assay is UACC-62 melanoma. The following applies: 10 µM unless noted.
A further assay relates to LOX IMVI melanoma. The following applies: 10 µM unless noted.
For a further assay, the system named is SK-MEL-28 melanoma. The following applies: 10 µM.
In another assay the test system is SK-MEL-2 melanoma. The following applies: 10 µM unless noted.
A further assay concerns M14 melanoma. The following applies: 10 µM unless noted.
Another assay concerns SNB-75 CNS. The following applies: 10 µM unless noted.
The next assay relates to SK-MEL-5 melanoma. The following applies: 10 µM unless noted.

SMILES strings stand for the structures. This is part of a sample that, as a whole, favours compounds with a hit. Of some 83,000 tested, about 20% had one in any assay.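 Assay: single dose, 48 h. Readout: percent growth (0 = no net growth; negative = cell death). Active: <10.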 Unmarked numbers belong to inactive results. Calls of active or inactive are those of the source.

On to `CN1C(=O)N(C)C2C1NN=c1s/c(=C\c3ccc([N+](=O)[O-])cc3)c(=O)n12` (configuration not stated), for which the growth was 22% in the assay with K-562 leukemia; 65.9% in the assay with MALME-3M melanoma; 75.1% in the assay on MDA-MB-231 breast; 78.6% in the assay with RXF 393 renal; 77.1% with SF-268 CNS; 40.8% with SF-295 CNS. Also, the growth in the assay on SF-539 CNS is 54.7%; in the assay on UACC-257 melanoma, 63.6%; in the assay on HCT-15 colon, 37.6%; with HT29 colon, 25.9%; in the assay with SNB-19 CNS it was 54%; in the assay with U251 CNS, 69.8%. Moreover, the growth was 45.8% in the assay on PC-3 prostate; 39.4% with UACC-62 melanoma; 51.3% in the assay with LOX IMVI melanoma; 76.9% in the assay with SK-MEL-28 melanoma; 64.6% in the assay on SK-MEL-2 melanoma.
Turning to `FC(F)(F)c1cccc(Nc2nc(-c3ccccc3)nc3ncccc23)c1`, the growth in the assay with K-562 leukemia is -47.1% (active); with MALME-3M melanoma, -83.1% (active); in the assay on MDA-MB-231 breast, 44%; in the assay with RXF 393 renal, -13.6% (active); in the assay with SF-268 CNS it was 13.3%; in the assay with SF-539 CNS, 3.25% (active). Moreover, the growth in the assay with UACC-257 melanoma is -52.7% (active); in the assay on M14 melanoma it was -86.6% (active); in the assay on HCT-15 colon it was 17.6%; in the assay with HT29 colon, 15%; with SNB-75 CNS, 91.4%; in the assay on SNB-19 CNS it was 100%. Moreover, the growth in the assay with U251 CNS was 58.3%; with PC-3 prostate it was 6.17% (active); in the assay with SK-MEL-5 melanoma, -91.4% (active); with UACC-62 melanoma it was -50.6% (active); in the assay with SK-MEL-28 melanoma it was -84.6% (active); in the assay on SK-MEL-2 melanoma, 104%.
Regarding `O=CCCCC(O)C=O` (configuration not stated), the growth in the assay on K-562 leukemia was 103%; in the assay with MALME-3M melanoma it was 104%; with MDA-MB-231 breast, 115%; in the assay on RXF 393 renal it was 102%; in the assay on SF-268 CNS it was 106%; in the assay on SF-539 CNS it was 105%. The growth in the assay on UACC-257 melanoma is 106%; with M14 melanoma, 105%; in the assay on HCT-15 colon it was 108%; with HT29 colon, 111%; with SNB-75 CNS, 97.7%; with SNB-19 CNS it was 106%. In addition, the growth was 103% in the assay with PC-3 prostate; 109% in the assay with UACC-62 melanoma; 97.9% in the assay with LOX IMVI melanoma; 111% in the assay with SK-MEL-28 melanoma; 105% in the assay on SK-MEL-2 melanoma.
Take `COc1ccc(/C=C2\SC(=Nc3ccccc3)NC2=O)cc1`: the growth in the assay on K-562 leukemia is -64.2% (active); in the assay on MALME-3M melanoma, -86% (active); in the assay with MDA-MB-231 breast it was -83% (active); in the assay on RXF 393 renal it was -95.5% (active); with SF-268 CNS it was -82.5% (active); in the assay on SF-539 CNS, -96.2% (active). Also, the growth in the assay on UACC-257 melanoma is -91.8% (active); in the assay with M14 melanoma, -79.8% (active); with HCT-15 colon, -44.5% (active); in the assay on HT29 colon, -89.2% (active); with SNB-75 CNS, -97.9% (active); with SNB-19 CNS, -50% (active). For the same molecule, the growth in the assay on U251 CNS was -90.1% (active); in the assay on PC-3 prostate it was -73.5% (active); with SK-MEL-5 melanoma, -97.2% (active); in the assay on LOX IMVI melanoma it was -82.9% (active); with SK-MEL-28 melanoma, -100% (active); in the assay on SK-MEL-2 melanoma, -84.8% (active).
Regarding `COc1ccc(OC)c(N(CCN2C(=O)c3ccccc3C2=O)C(=O)CCl)c1`, the growth with K-562 leukemia is 102%; in the assay on MALME-3M melanoma, -36.4% (active); in the assay on MDA-MB-231 breast, 69.7%; in the assay on RXF 393 renal, 58.7%; with SF-268 CNS, 35.3%; in the assay with SF-539 CNS, 23.1%. In addition, the growth is 83% in the assay with UACC-257 melanoma; 84.2% with M14 melanoma; 80.3% with HCT-15 colon; 12.5% in the assay on HT29 colon; 87.4% in the assay on SNB-75 CNS; 114% in the assay with SNB-19 CNS. Moreover, the growth was 60.9% in the assay on U251 CNS; 31.9% in the assay with PC-3 prostate; 94% in the assay on SK-MEL-5 melanoma; 70.5% in the assay with UACC-62 melanoma; -11.8% (active) in the assay on LOX IMVI melanoma; 100% in the assay on SK-MEL-28 melanoma. In addition, the growth in the assay with SK-MEL-2 melanoma was 72.3%.
On to `CC(C)[C@H](NC(=O)Cn1cc(C(=O)O)nn1)C(=O)O`, for which the growth in the assay with K-562 leukemia is 118%; in the assay with MALME-3M melanoma it was 101%; with MDA-MB-231 breast it was 97.6%; in the assay with RXF 393 renal it was 112%; in the assay on SF-268 CNS, 115%; in the assay on SF-295 CNS, 93%. Further, the growth was 105% with SF-539 CNS; 99.6% with UACC-257 melanoma; 100% with HCT-15 colon; 104% in the assay on SNB-75 CNS; 105% in the assay with SNB-19 CNS; 100% with U251 CNS. The growth in the assay with PC-3 prostate is 94.1%; in the assay on SK-MEL-5 melanoma, 98.6%; in the assay with UACC-62 melanoma it was 103%; with LOX IMVI melanoma, 104%; with SK-MEL-28 melanoma it was 111%; with SK-MEL-2 melanoma it was 127%.
`CN1CCN(c2nc(Nc3ccc(O)cc3)nc3ccccc23)CC1`: the growth in the assay on K-562 leukemia is 42%; with MALME-3M melanoma it was 61.8%; in the assay with MDA-MB-231 breast it was 66.2%; in the assay on RXF 393 renal, 77.3%; in the assay on SF-268 CNS, 52.5%; in the assay on SF-539 CNS, 47.2%. Also, the growth in the assay on UACC-257 melanoma is 59.2%; in the assay on M14 melanoma, 50.3%; with HCT-15 colon, 32.5%; with HT29 colon, 43.4%; in the assay with SNB-75 CNS, 75.2%; with SNB-19 CNS, 55.9%. Moreover, the growth in the assay with U251 CNS was 33.9%; in the assay with PC-3 prostate it was 60%; with SK-MEL-5 melanoma, 46.1%; in the assay on UACC-62 melanoma, 49.2%; in the assay with LOX IMVI melanoma, 20.1%; in the assay on SK-MEL-28 melanoma, 66.2%. Further, the growth in the assay with SK-MEL-2 melanoma is 76.8%.
For `CCOC(=O)c1ccc(N=Cc2sc(=O)[nH]c2O)cc1`, the growth is 103% in the assay on K-562 leukemia; 91.2% in the assay on MALME-3M melanoma; 95.5% in the assay on MDA-MB-231 breast; 102% in the assay with RXF 393 renal; 88.3% in the assay on SF-268 CNS; 94.1% in the assay on SF-295 CNS. Besides, the growth with SF-539 CNS was 94%; with UACC-257 melanoma it was 96.9%; in the assay with HCT-15 colon, 99.1%; in the assay on HT29 colon it was 104%; in the assay with SNB-75 CNS, 84.9%; in the assay on SNB-19 CNS, 91.9%. Further, the growth in the assay with U251 CNS was 97.3%; with SK-MEL-5 melanoma, 99.8%; in the assay with UACC-62 melanoma, 91.2%; with LOX IMVI melanoma, 93.6%; in the assay on SK-MEL-28 melanoma it was 105%.
`CCOC(=O)c1cnc2ccc(Cl)cc2c1NCCCN(C)C`: the growth was 1.51% (active) in the assay on K-562 leukemia; -6.52% (active) with MALME-3M melanoma; 15.8% in the assay with MDA-MB-231 breast; -3.24% (active) in the assay on RXF 393 renal; 1.81% (active) with SF-268 CNS; -12.7% (active) in the assay with SF-539 CNS. Moreover, the growth with UACC-257 melanoma is -3.99% (active); in the assay on M14 melanoma, 2.88% (active); in the assay with HCT-15 colon, 26.2%; in the assay with HT29 colon, 27.3%; with SNB-75 CNS, 35.6%; in the assay on SNB-19 CNS, 24.5%. The growth is 8.33% (active) in the assay on U251 CNS; 25.7% in the assay on PC-3 prostate; -50.8% (active) in the assay with SK-MEL-5 melanoma; -15.6% (active) in the assay with UACC-62 melanoma; 1.24% (active) with LOX IMVI melanoma; 50.1% with SK-MEL-28 melanoma. In addition, the growth with SK-MEL-2 melanoma was -0.411% (active).
